# Reference: PubChem BioAssay AID1259343 (VanderVen Lab, College of Veterinary Medicine, Cornell …, 2017)
# About 2,900 (47%) of roughly 6,200 compounds were called active. So high a share suggests a set chosen from earlier hits. The list shows a part of the results. Values without a mark were called inactive. Rule as the data show it: active = inhibition above about 50%; inactive = the rest.
# Experiment: Mycobacterium tuberculosis growth inhibition, primary screen (AID 1259343)
# Details: inhibition: at 10 µM, stronger effect = higher value; outcome: 10 uM
row,SMILES,inhibition
1,Cc1nnc(SCc2ccc(C(=O)NCc3ccncc3)cc2)n1-c1ccc(F)cc1,-8.13%
2,CN(Cc1ccc(C(N)=O)cc1)c1cccc(F)c1C#N,13.8%
3,Cc1cc(=O)[nH]c(-n2nc(C)cc2NC(=O)C(C)(C)Oc2ccc(Cl)cc2)n1,101% (active)
4,CC(C)NC(=O)CCC1CCCCC1,103% (active)
5,CC1CCCC(NC(=O)c2cncc(Br)c2)C1 (centres undefined),-31%
6,CCC(=O)Nc1cc(C)nn1-c1nc(C)c(C)c(=O)[nH]1,99.7% (active)
7,Cc1cccc(Cn2nc(-c3ccc(Br)cc3)ccc2=O)c1,24.7%
8,CNS(=O)(=O)c1ccc(C(=O)Nc2ccc(C)c(C)c2)o1,-15.4%
9,Cn1c(CCC(=O)Nc2ccc(F)cc2F)nc(=O)c2ccccc21,72.3% (active)
10,O=C(C=Cc1ccc([N+](=O)[O-])cc1)c1ccc(F)cc1,25.8%
11,O=c1ccc(-c2ccc(F)cc2)nn1Cc1ccc(Br)cc1,46.8%
12,Cc1cccc(-c2ccc(NC(=O)C3CCN(C(=O)Cn4cccn4)CC3)cc2)c1,inactive
13,Cc1c(Br)c(Nc2ccc(Cl)cc2)nn1C,-14.8%
14,Cc1cc(NC(=O)C23CC4CC(CC(C4)C2)C3)n(-c2nc3c(c(=O)[nH]2)CCC3)n1,101% (active)
15,COc1ccc(-c2nc(CN3CCN(c4nc5ccccc5s4)CC3)c(C)o2)c(OC)c1,15.8%
16,CCN1CCc2c(sc(NC(=O)c3cccs3)c2-c2nc3ccccc3s2)C1,52% (active)
17,O=C1N=c2ccccc2=C1N=Nc1nc(O)c(-c2c(O)[nH]c3ccccc23)s1,-14%
18,O=C(CN1CCc2ccccc2C1)NCC1CCN(c2ccccc2)C1 (centres undefined),91.3% (active)
19,N#Cc1ccc(NC(=O)NCc2cccs2)cc1Cl,48.4%
20,Cn1nc(C(=O)Nc2ccc(-c3nccs3)cc2)ccc1=O,85.9% (active)
21,CCCn1nc(C(=O)NC(C)c2nnc3n2CCC3)ccc1=O (centres undefined),3.57%
22,O=S(=O)(NC1CCCCCCC1)c1ccccc1F,29.7%

row,SMILES,inhibition
1,CSc1nnc(SCc2cc(C)no2)s1,27.2%
2,O=C(Nc1ccc(Oc2ccccc2)cc1)C1=COCCO1,49.4%
3,O=c1c(O)c(-c2ccc(O)c(O)c2)oc2cc(O)cc(O)c12,36.4%
4,Cc1nc(-c2ccc(NC(=O)C3CCOCC3)cc2)co1,88.5% (active)
5,COc1ccc(OCCOc2ccccc2C#N)cc1,56.9% (active)
6,O=C(Nc1ccccc1N1CCCC1)c1cc(C2CC2)on1,36.3%
7,CC(NCCC(c1ccccc1)c1ccccc1)c1ccccc1 (centres undefined),58.2% (active)
8,CSc1nc(N)nc(SCc2ccc(F)cc2)c1C#N,53.4% (active)
9,COc1ccc(NC(=O)c2ccc3c(c2)NC(=O)C(C)S3)cc1 (centres undefined),57.4% (active)
10,CN1N=C(CC(=O)Nc2ccc(-n3nccc3C(F)(F)F)cc2)CC1=O,87.8% (active)
11,Cc1[nH]n2c(=O)cc(C(C)(C)C)nc2c1-c1ccc(Cl)cc1,101% (active)
12,Cc1ccc(-c2nnc(SCC(=O)c3ccc4c(c3)OCO4)n2C)cc1,89.8% (active)
13,CC(=O)Nc1ccc(Sc2ncnc3sccc23)cc1,0.26%
14,Fc1ccccc1Cn1nnc(-c2ccc(Br)cc2)n1,94.7% (active)
15,Cc1ccc(OC(C)C(=O)Nc2ccc3c(c2)CCC3)cc1 (centres undefined),1.9%
16,CC(C)(C)c1ccc(C2=NC(=Cc3ccc4c(c3)OCO4)C(=O)O2)cc1,-19.9%
17,CN(C)c1cccc(Nc2nccc3c2cc(-c2ccsc2)n3C)c1,63.8% (active)
18,CC12CCC3C(=CCc4cc(O)ccc43)C1CCC2=O (centres undefined),43.2%
19,CCSc1nnc2c(n1)OC(c1ccc(OCc3ccccc3)cc1)Nc1ccccc1-2 (centres undefined),83% (active)
20,CNC(=S)NN=C(C)c1ccc(Cl)s1,47.3%
21,CCC(=O)N(Cc1ccco1)Cc1cc(NC(=O)c2ccccc2Cl)ccc1N(C)C1CCN(C)CC1,39.1%
22,O=C(O)c1cnc(/C=C/c2cc(Cl)c3c(c2)OCCCO3)s1,85.9% (active)

row,SMILES,inhibition
1,O=c1c2c(nc3c(-c4cccc5ccccc45)c[nH]n13)CCC2,88.6% (active)
2,O=C(CCc1nnc(CCc2c[nH]c3ccccc23)o1)N1CCC(c2ccccc2Cl)C1 (centres undefined),33.4%
3,NC(CCc1ccccc1)c1csc(Nc2nccc(C(F)(F)F)n2)n1 (centres undefined),50.5% (active)
4,COc1ccccc1CN(Cc1cccc(C(F)(F)F)c1)Cc1nc(C(=O)O)co1,9.16%
5,CC(Nc1cccc(OC(F)(F)F)c1)C(=O)Nc1cccnc1Cl (centres undefined),-51.8%
6,Nc1ccccc1Sc1c[nH]c2ccccc12,46.1%
7,O=c1nc(/C=C/c2cccc3ccccc23)cc(C(F)(F)F)[nH]1,-5.05%
8,O=S(=O)(NCc1ccc2c(c1)OCO2)c1ccc(F)c(C(F)(F)F)c1,26.9%
9,COc1cccc(-c2ccc(NC(=O)C3CCCN(C(=O)c4ccoc4)C3)cc2)c1 (centres undefined),inactive
10,CCOc1ccc(OCCCOc2ccccc2OC)cc1,9.51%
11,Cn1c(=O)cc2c3c(cccc31)C(=O)c1ccccc1-2,11.1%
12,Cc1ccc(S(=O)(=O)Nc2ccc(Cl)c(C#N)c2)cc1,-29.9%
13,Cc1cc(F)ccc1S(=O)(=O)Nc1cc(-c2ccccc2)on1,69.6% (active)
14,Cn1ccsc1=NC(=O)c1csc(-c2ccc(Cl)cc2)n1,15.8%
15,CCN(CC)CCN(C(=O)c1ccnn1CC)c1nc2c(C)c(Cl)ccc2s1,38.3%
16,O=c1[nH]c(=S)[nH]c2sccc12,-6.61%
17,O=C(NCCC(=O)N1CCOC(COCc2ccc(F)cc2Cl)C1)OCc1ccccc1 (centres undefined),61% (active)
18,CCCS(=O)(=O)NCc1nc(NCCCc2ccccc2)c2ccccc2n1,33.8%
19,O=C(Nc1ccc(Oc2ccc(Cl)cc2)c(Cl)c1)c1cc(I)cc(I)c1O,101% (active)
20,Cc1ccc(-c2cc(C(=O)O)n3nc(C(C)(C)C)cc3n2)cc1,103% (active)
21,N#Cc1cccc(NCc2c(F)cccc2Cl)c1,30.2%
22,Cc1cccc2c3c(ccc12)C1=C(C(=O)C3=O)C(C)CO1 (centres undefined),82.3% (active)

row,SMILES,inhibition
1,CCc1ccc(Nc2ncnc3c2nnn3C)cc1,69.2% (active)
2,C=CCNCC(=O)N(Cc1ccccc1)Cc1ccc(C)s1,21.1%
3,N#CC(=CC=Cc1ccc([N+](=O)[O-])o1)c1nc2ccccc2[nH]1,101% (active)
4,CC(C)(C)C1CCC(CN2CC(O)C(N3CCCC3)C2)CC1 (centres undefined),41.1%
5,CC(=O)[C@H]1CCC2C3CCC4=CC(=O)CC[C@]4(C)C3CC[C@@]21C (some centres undefined),49.6%
6,Cc1ccc(C)n1-n1c(C)nc2scc(-c3cccs3)c2c1=O,27.9%
7,Cc1cc(C)n2nc(SCC(=O)Nc3ccc(C(C)C)cc3)nc2n1,84.4% (active)
8,COCC(C)Nc1ncnc2c1c(-c1ccccc1)cn2-c1ccc(F)cc1 (centres undefined),72.1% (active)
9,CSc1ccc(NC(=O)CC2(C(=O)O)CCCC2)cc1,85.9% (active)
10,Clc1ccc(C=NOCc2nnc(-c3ccccc3Br)o2)cc1Cl,50.2% (active)
11,CCc1c(C)nc(-n2nc(C)cc2NC(=O)c2cccc([N+](=O)[O-])c2)[nH]c1=O,99.7% (active)
12,CC(C)CNc1nn2cc(C(C)(C)C)nc2s1,43.8%
13,COc1ccc(N2C(=O)C3N=NN(Cc4cc(C)ccc4C)C3C2=O)cc1Cl (centres undefined),-29.4%
14,O=C(Nc1ncc(Cc2ccc(Cl)cc2)s1)c1cccs1,53.4% (active)
15,O=C(CSC(F)(F)F)Nc1cnn(-c2ccccc2)c1,63.6% (active)
16,Cc1ccc(-n2[nH]c(C)c(N=Nc3cccc(-c4cccc(C(=O)O)c4)c3O)c2=O)cc1C,83.7% (active)
17,CCCCCC12CCC(CC(=O)O)(CC1)CC2,70.4% (active)
18,OC(c1ccc(Cl)cc1)c1ncc(-c2cccc(F)c2)[nH]1 (centres undefined),8.73%
19,O=[N+]([O-])c1cnc(Nc2cccc(Cl)c2)c([N+](=O)[O-])c1,97.7% (active)
20,FC(F)Oc1ccc(-c2csc(=Nc3cccnc3)n2CC2CCCO2)cc1 (centres undefined),38.5%
21,O=C(NC(=S)Nc1ccc(N2CCN(C(=O)c3ccccc3)CC2)cc1)c1ccco1,99.1% (active)
22,COCC(Nc1ncc(Br)cn1)c1ccc(C)o1 (centres undefined),38.8%

row,SMILES,inhibition
1,FC(F)Oc1ccc(C2C=C(c3ccccc3)Nc3nnnn32)cc1 (centres undefined),-55.4%
2,COC(=O)c1c(C)[nH]c(C(=O)NC(C)Cc2cccc(Cl)c2)c1C (centres undefined),30%
3,Cc1cc(C=NNC(N)=S)c(C)n1CC(F)(F)F,4.28%
4,O=c1c2ccccc2ncn1CCCCSc1ccccc1,89.1% (active)
5,CCOC(=O)C(C#N)=NNc1sc(C(=O)OCC)c(C)c1C(=O)OCC,-20.8%
6,CCCCCCCCc1nc(=S)[nH][nH]1,86.1% (active)
7,CC(C)CCNC(=O)CSc1nc2ccccc2o1,6.9%
8,Cc1ccc(-n2c(SCC(=O)N3CCNC3=O)nc3sc4c(c3c2=O)CCC4)c(C)c1,91.2% (active)
9,CCOc1ccc(OCCCCOc2ccccc2C(C)=O)cc1,98% (active)
10,Cc1cnc(NC(=O)c2ccc(N(C)C3CCCCC3)cc2)s1,45.9%
11,CN=c1scc(-c2cccc(Br)c2)n1N=Cc1cccc(O)c1O,17.2%
12,Cc1cc(N)c2ccccc2[n+]1CCCCCCCCCC[n+]1c(C)cc(N)c2ccccc21,72.6% (active)
13,CCC(=O)NC(=S)Nc1ccc(C(=O)NC(C)(C)C)cc1,37.3%
14,N#CC1(NC(=O)COc2ccc(C(=O)c3ccc(F)cc3)cc2)CCCCC1,99.2% (active)
15,CCOc1ccc(OCCOc2ccc(Cl)cc2)cc1,93.8% (active)
16,O=C(NC(c1ccccc1)c1ccc2ccccc2n1)C1CCN(Cc2ccc(Oc3ccccc3)cc2)CC1 (centres undefined),56.5% (active)
17,O=C(c1ccc(Oc2ccccc2)cc1)C1CCCN(C(=O)c2ccc3nccnc3c2)C1 (centres undefined),56% (active)
18,CCOc1cc(C(=O)Nc2cc(C)nn2-c2nc(C)c(CC)c(=O)[nH]2)cc(OCC)c1OCC,-22.4%
19,OCCN(C=NC1=NN(c2cccc(C(F)(F)F)c2)CC1)CCO,83.2% (active)
20,c1ccc2c(c1)oc1c(NC3CCCCCC3)ncnc12,102% (active)
21,O=C(Nc1ccccc1OCCCc1ccccc1)C1CCOC1 (centres undefined),83% (active)
